From the supplement of paper PMC7411054
Counter-ions that a name gives are not always drawn.

Experiments:
Test in all cases: phenotypically active (imaging signature differs from DMSO and reproducible) at any of 0.3-9 uM (binary (1 = active, 0 = inactive)); higher = active
Settings in all cases: treatment time: 24 h
A549-ACTB-RAB5A = test system: A549-ACTB-RAB5A
Outline: (§1)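 Each of fifteen gene-edited A549, HepG2 and WPMY1 reporter lines, marked with BFP for segmentation and GFP and RFP/FusionRed, was treated in four wells at 0.3, 1, 3 or 9 µM for 24 h prior to live imaging. Normalisation of per-well live-cell features used solvent control wells. Deviation needed ≥3 of 4 wells beyond the 95th percentile of control Euclidean distances, and reproducibility needed a median replicate Pearson correlation above the 95th percentile of non-replicates. Both were required for phenotypic activity.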

A549-CANX-COX4 = test system: A549-CANX-COX4
Outline: as §1

A549-GM130-SQSTM1 = test system: A549-GM130-SQSTM1
Outline: as §1

A549-TP53BP1-CLTA = test system: A549-TP53BP1-CLTA
Outline: as §1

A549-TUBA1B-RELA = test system: A549-TUBA1B-RELA
Outline: as §1

HepG2-ACTB-RAB5A = test system: HepG2-ACTB-RAB5A
Outline: as §1

HepG2-CANX-COX4 = test system: HepG2-CANX-COX4
Outline: as §1

HepG2-GM130-SQSTM1 = test system: HepG2-GM130-SQSTM1
Outline: as §1

HepG2-TP53BP1-CLTA = test system: HepG2-TP53BP1-CLTA
Outline: as §1

HepG2-TUBA1B-RELA = test system: HepG2-TUBA1B-RELA
Outline: as §1

WPMY1-ACTB-RAB5A = test system: WPMY1-ACTB-RAB5A
Outline: as §1

WPMY1-CANX-COX4 = test system: WPMY1-CANX-COX4
Outline: as §1

WPMY1-GM130-SQSTM1 = test system: WPMY1-GM130-SQSTM1
Outline: as §1

WPMY1-TP53BP1-CLTA = test system: WPMY1-TP53BP1-CLTA
Outline: as §1

WPMY1-TUBA1B-RELA = test system: WPMY1-TUBA1B-RELA
Outline: as §1

Measured: phenotypically active

C[C@]12CC[C@@H]3c4ccc(O)cc4CC[C@H]3[C@@H]1CC[C@@H]2O [estradiol]
inactive: A549-ACTB-RAB5A 0 | A549-CANX-COX4 0 | A549-GM130-SQSTM1 0 | A549-TP53BP1-CLTA 0 | A549-TUBA1B-RELA 0 | HepG2-ACTB-RAB5A 0 | HepG2-CANX-COX4 0 | HepG2-GM130-SQSTM1 0 | HepG2-TP53BP1-CLTA 0 | HepG2-TUBA1B-RELA 0 | WPMY1-ACTB-RAB5A 0 | WPMY1-CANX-COX4 0 | WPMY1-GM130-SQSTM1 0 | WPMY1-TP53BP1-CLTA 0 | WPMY1-TUBA1B-RELA 0

CCCSc1nc2c(c(=O)n1-c1ccccc1)SCC2
inactive: A549-ACTB-RAB5A 0 | A549-CANX-COX4 0 | A549-GM130-SQSTM1 0 | A549-TP53BP1-CLTA 0 | A549-TUBA1B-RELA 0 | HepG2-ACTB-RAB5A 0 | HepG2-CANX-COX4 0 | HepG2-GM130-SQSTM1 0 | HepG2-TP53BP1-CLTA 0 | HepG2-TUBA1B-RELA 0 | WPMY1-ACTB-RAB5A 0 | WPMY1-CANX-COX4 0 | WPMY1-GM130-SQSTM1 0 | WPMY1-TP53BP1-CLTA 0 | WPMY1-TUBA1B-RELA 0

CC(C)(Oc1ccc(C2CC2(Cl)Cl)cc1)C(=O)O (stereo not given) [ciprofibrate]
inactive: A549-ACTB-RAB5A 0 | A549-CANX-COX4 0 | A549-GM130-SQSTM1 0 | A549-TP53BP1-CLTA 0 | A549-TUBA1B-RELA 0 | HepG2-ACTB-RAB5A 0 | HepG2-CANX-COX4 0 | HepG2-GM130-SQSTM1 0 | HepG2-TP53BP1-CLTA 0 | HepG2-TUBA1B-RELA 0 | WPMY1-ACTB-RAB5A 0 | WPMY1-CANX-COX4 0 | WPMY1-GM130-SQSTM1 0 | WPMY1-TP53BP1-CLTA 0 | WPMY1-TUBA1B-RELA 0

C=C1C[C@@]23CCC4[C@@](C)(CCC[C@@]4(C)C(=O)O[C@@H]4O[C@H](CO)C(O)[C@H](O)C4O)C2CC[C@@]1(O[C@H]1O[C@H](CO)C(O)[C@H](O)[C@H]1O[C@@H]1O[C@H](CO)[C@@H](O)[C@H](O)[C@H]1O)C3 (stereo not given in full) [Stevioside]
inactive: A549-ACTB-RAB5A 0 | A549-CANX-COX4 0 | A549-GM130-SQSTM1 0 | A549-TP53BP1-CLTA 0 | A549-TUBA1B-RELA 0 | HepG2-ACTB-RAB5A 0 | HepG2-CANX-COX4 0 | HepG2-GM130-SQSTM1 0 | HepG2-TP53BP1-CLTA 0 | HepG2-TUBA1B-RELA 0 | WPMY1-ACTB-RAB5A 0 | WPMY1-CANX-COX4 0 | WPMY1-GM130-SQSTM1 0 | WPMY1-TP53BP1-CLTA 0 | WPMY1-TUBA1B-RELA 0

CNC(=O)COC(=O)NCCC1CCN(c2cccc(C)n2)CC1
inactive: A549-ACTB-RAB5A 0 | A549-CANX-COX4 0 | A549-GM130-SQSTM1 0 | A549-TP53BP1-CLTA 0 | A549-TUBA1B-RELA 0 | HepG2-ACTB-RAB5A 0 | HepG2-CANX-COX4 0 | HepG2-GM130-SQSTM1 0 | HepG2-TP53BP1-CLTA 0 | HepG2-TUBA1B-RELA 0 | WPMY1-ACTB-RAB5A 0 | WPMY1-CANX-COX4 0 | WPMY1-GM130-SQSTM1 0 | WPMY1-TP53BP1-CLTA 0 | WPMY1-TUBA1B-RELA 0

CCN(CC)CC(=O)Nc1c(C)cccc1C [lidocaine]
inactive: A549-ACTB-RAB5A 0 | A549-CANX-COX4 0 | A549-GM130-SQSTM1 0 | A549-TP53BP1-CLTA 0 | A549-TUBA1B-RELA 0 | HepG2-ACTB-RAB5A 0 | HepG2-CANX-COX4 0 | HepG2-GM130-SQSTM1 0 | HepG2-TP53BP1-CLTA 0 | HepG2-TUBA1B-RELA 0 | WPMY1-ACTB-RAB5A 0 | WPMY1-CANX-COX4 0 | WPMY1-GM130-SQSTM1 0 | WPMY1-TP53BP1-CLTA 0 | WPMY1-TUBA1B-RELA 0

O=C1CN2Cc3c(ccc(Cl)c3Cl)N=C2N1 [Anagrelide hydrochloride]
inactive: A549-ACTB-RAB5A 0 | A549-CANX-COX4 0 | A549-GM130-SQSTM1 0 | A549-TP53BP1-CLTA 0 | A549-TUBA1B-RELA 0 | HepG2-ACTB-RAB5A 0 | HepG2-CANX-COX4 0 | HepG2-GM130-SQSTM1 0 | HepG2-TP53BP1-CLTA 0 | HepG2-TUBA1B-RELA 0 | WPMY1-ACTB-RAB5A 0 | WPMY1-CANX-COX4 0 | WPMY1-GM130-SQSTM1 0 | WPMY1-TP53BP1-CLTA 0 | WPMY1-TUBA1B-RELA 0

NS(=O)(=O)Cc1noc2ccccc12 [zonisamide]
inactive: A549-ACTB-RAB5A 0 | A549-CANX-COX4 0 | A549-GM130-SQSTM1 0 | A549-TP53BP1-CLTA 0 | A549-TUBA1B-RELA 0 | HepG2-ACTB-RAB5A 0 | HepG2-CANX-COX4 0 | HepG2-GM130-SQSTM1 0 | HepG2-TP53BP1-CLTA 0 | HepG2-TUBA1B-RELA 0 | WPMY1-ACTB-RAB5A 0 | WPMY1-CANX-COX4 0 | WPMY1-GM130-SQSTM1 0 | WPMY1-TP53BP1-CLTA 0 | WPMY1-TUBA1B-RELA 0

CNS(=O)(=O)CCc1ccc2[nH]cc(C3CCN(C)CC3)c2c1 [naratriptan]
inactive: A549-ACTB-RAB5A 0 | A549-CANX-COX4 0 | A549-GM130-SQSTM1 0 | A549-TP53BP1-CLTA 0 | A549-TUBA1B-RELA 0 | HepG2-ACTB-RAB5A 0 | HepG2-CANX-COX4 0 | HepG2-GM130-SQSTM1 0 | HepG2-TP53BP1-CLTA 0 | HepG2-TUBA1B-RELA 0 | WPMY1-ACTB-RAB5A 0 | WPMY1-CANX-COX4 0 | WPMY1-GM130-SQSTM1 0 | WPMY1-TP53BP1-CLTA 0 | WPMY1-TUBA1B-RELA 0

O=C(/C=C/N1C[C@H]2C[C@@H]1CN2c1ccccn1)c1ccccc1O
inactive: A549-ACTB-RAB5A 0 | A549-CANX-COX4 0 | A549-GM130-SQSTM1 0 | A549-TP53BP1-CLTA 0 | A549-TUBA1B-RELA 0 | HepG2-ACTB-RAB5A 0 | HepG2-CANX-COX4 0 | HepG2-GM130-SQSTM1 0 | HepG2-TP53BP1-CLTA 0 | HepG2-TUBA1B-RELA 0 | WPMY1-ACTB-RAB5A 0 | WPMY1-CANX-COX4 0 | WPMY1-GM130-SQSTM1 0 | WPMY1-TP53BP1-CLTA 0 | WPMY1-TUBA1B-RELA 0

C[N+](C)(CCCCCC[N+](C)(C)CCCN1C(=O)c2ccccc2C1=O)CCCN1C(=O)c2ccccc2C1=O [W-84 dibromide]
inactive: A549-ACTB-RAB5A 0 | A549-CANX-COX4 0 | A549-GM130-SQSTM1 0 | A549-TP53BP1-CLTA 0 | A549-TUBA1B-RELA 0 | HepG2-ACTB-RAB5A 0 | HepG2-CANX-COX4 0 | HepG2-GM130-SQSTM1 0 | HepG2-TP53BP1-CLTA 0 | HepG2-TUBA1B-RELA 0 | WPMY1-ACTB-RAB5A 0 | WPMY1-CANX-COX4 0 | WPMY1-GM130-SQSTM1 0 | WPMY1-TP53BP1-CLTA 0 | WPMY1-TUBA1B-RELA 0

CCc1nn(CCCN2CCN(c3cccc(Cl)c3)CC2)c(=O)n1CCOc1ccccc1 [nefazodone]
inactive: A549-ACTB-RAB5A 0 | A549-CANX-COX4 0 | A549-GM130-SQSTM1 0 | A549-TP53BP1-CLTA 0 | A549-TUBA1B-RELA 0 | HepG2-ACTB-RAB5A 0 | HepG2-CANX-COX4 0 | HepG2-GM130-SQSTM1 0 | HepG2-TP53BP1-CLTA 0 | HepG2-TUBA1B-RELA 0 | WPMY1-ACTB-RAB5A 0 | WPMY1-CANX-COX4 0 | WPMY1-GM130-SQSTM1 0 | WPMY1-TP53BP1-CLTA 0 | WPMY1-TUBA1B-RELA 0

CC1(C(=O)O)CCC2(C)CCC3(C)C(=CC(=O)C4C5(C)CCC(OC6OC(C(=O)O)C(O)C(O)C6OC6OC(C(=O)O)C(O)C(O)C6O)C(C)(C)C5CCC43C)C2C1 (stereo not given) [Glycyrrhizic acid]
inactive: A549-ACTB-RAB5A 0 | A549-CANX-COX4 0 | A549-GM130-SQSTM1 0 | A549-TP53BP1-CLTA 0 | A549-TUBA1B-RELA 0 | HepG2-ACTB-RAB5A 0 | HepG2-CANX-COX4 0 | HepG2-GM130-SQSTM1 0 | HepG2-TP53BP1-CLTA 0 | HepG2-TUBA1B-RELA 0 | WPMY1-ACTB-RAB5A 0 | WPMY1-CANX-COX4 0 | WPMY1-GM130-SQSTM1 0 | WPMY1-TP53BP1-CLTA 0 | WPMY1-TUBA1B-RELA 0
